Data published in ChEMBL document CHEMBL3988442, “University of Dundee, Small-Polar-MMV Screening Library” (2021).
In all, about 48,000 compounds went through this assay and about 13,000 (27%) showed an effect of 50% or more. The list shows a part of the results.

Tested on: Wolbachia pipientis
Assay: Anti-Wolbachia Cell-Based Screen
Format: functional
Parameters: scale not given: in the data most compounds retested in dose-response had high values
Conditions: 5 µM

Row | SMILES | Percent Effect [%]
1 | CC(C)n1cc(CN2CCCN(C(=O)C(C)n3cccn3)CC2)cn1 (centres undefined) | 97.33
2 | CN(C)C(=O)CO[C@H]1CN(Cc2cccc(C#N)c2)[C@@H]2COC[C@H]12.O=C(O)C(F)(F)F | -2.281
3 | CNC(=O)COc1ccc(CNc2cncc(-n3cccn3)n2)cc1 | 94.6
4 | COc1ccccc1C(C)CC(=O)N1CCN(S(N)(=O)=O)CC1 (centres undefined) | 6.973
5 | Cc1cccc(C2(NCCCS(C)(=O)=O)CCCC2)c1 | -2.725
6 | CC(C)N1CCCC(C(=O)N2CCN(c3cnn(C)c(=O)c3)CC2)C1 (centres undefined) | -17.55
7 | O=C1CCNc2ncc(-c3cccc(Cl)c3)cc2CN1C1CC1 | 104.4
8 | CCc1ccccc1CNC(=O)CNCC(F)(F)F | -0.7333
9 | CC(=O)N1CCC(C(=O)NCCN2CCCCC2)CC1 | 12.8
10 | O=C(NCc1ccccn1)[C@@H]1CC[C@@H]2[C@@H](CCN2c2ncc(F)cn2)O1.O=C(O)C(F)(F)F.O=C(O)C(F)(F)F | 7.451
11 | CN(C)S(=O)(=O)c1ccc(F)c(NC(=O)COCC2CC2)c1 | -1.216
12 | O=C(NCCc1cccs1)N1CCCC2(CCC(=O)N(C3CC3)C2)C1 (centres undefined) | -0.08952
13 | CNc1cccc(C2CCCN(C(=O)c3ccn(C)n3)C2)n1 (centres undefined) | 117.7
14 | CCCOCCN1CCC2(CC1)CC(=O)N(Cc1cc(F)cc(F)c1)C2 | 102.6
15 | CCN(C)c1ncnc2c1CCN(C(=O)c1ccoc1C)CC2.O=C(O)C(F)(F)F | 0.8996
16 | CN(CC(=O)NC(C)(C#N)C1CC1)Cc1nc2ccccc2n1C (centres undefined) | -1.45
17 | CCCNC(=O)c1cc(-c2ccn(C(C)C)n2)n2ccccc12 | -14.06
18 | OC1COCCN(Cc2cccc(N3CCOCC3)c2)C1 (centres undefined) | -7.923
19 | Cc1cccnc1C(=O)N1CCCCC1c1[nH]ncc1S(C)(=O)=O (centres undefined) | -7.963
20 | CN(Cc1cnn(C)c1)C(=O)CN1CCCC1Cn1cncn1 (centres undefined) | -17.06
21 | CC(C)N1CCc2onc(Cn3cccc3)c2C1.O=C(O)C(F)(F)F | -0.5475
22 | CC(C#N)CNS(=O)(=O)c1ccc(F)c(Br)c1 (centres undefined) | -7.227
23 | OC(CN(Cc1ccccc1)Cc1ccncc1)c1ccco1 (centres undefined) | 6.092
24 | CCOc1ccc(C#N)cc1NCC(=O)Nc1cc(F)ccc1F | -5.639
25 | CC(NC(=O)N1CCC[C@H]1CO)c1noc(-c2ccccc2)n1 (some centres undefined) | 5.475
26 | COc1ccc([C@@H]2CN(Cc3cccnc3N)C[C@H]2N(C)C)cc1 | 89.74

Row | SMILES | Percent Effect [%]
27 | CCS(=O)(=O)N1CCc2cc(C(=O)NC)c(NCC(C)C)nc2CC1 | -9.983
28 | Cc1noc(COCC(=O)Nc2cc(C)c(Br)cn2)n1 | -3.051
29 | CNC(=O)c1ccnc(N2CCCC(COc3cccc(C)c3)C2)c1 (centres undefined) | -58.5
30 | CC[C@H]1COCCN1C(=O)CCCn1nnc(-c2ccc(F)cc2)n1 | -1.392
31 | CC(C)N(CC(N)=O)Cc1csc(-c2ncccn2)n1 | 8.567
32 | Cc1cc(C)c(CNC(=O)NC2CCN(C(=O)C(C)C)CC2)c(C)c1 | 11.56
33 | CN(C)CCn1nc(C2CCN(Cc3ccccc3)C2)c2cccnc21 (centres undefined) | 91.7
34 | Cc1c(C2CCCN(C(=O)c3ccncc3)C2)n2c(nc1=O)CCC2.Cl (centres undefined) | 99.59
35 | NC(=O)NCC1CCCCN1C(=O)c1ccc(Cl)s1 (centres undefined) | 6.082
36 | O=C(N[C@@H]1CNCCC[C@H]1O)c1ccc(OCc2ccccc2)cc1 | -1.908
37 | O=C(NC1CC(=O)N(C2Cc3ccccc3C2)C1)c1cnccn1 (centres undefined) | -14.57
38 | CN1CCN(C(=O)Cn2nc(C(F)(F)F)c(Br)c2C2CC2)CC1 | 120.3
39 | Cc1ccc(NC(=O)CC2Cn3ncnc3NC2=O)cc1C (centres undefined) | 101.1
40 | Cl.Cl.O=C(NCc1cncc2c1CCN(Cc1cccc(F)c1)C2)C1CC1 | 1.539
41 | CC(C)[C@]1(O)CN(C(=O)C2(Cn3cccn3)CC2)C[C@H]1C | 94.9
42 | CN(Cc1ccc(-n2cccn2)cc1)Cc1cnc(N(C)C)nc1 | -6.821
43 | CCc1nc(C)c(C2CC(=O)Nc3c2c(-c2ccccn2)nn3C)[nH]1 (centres undefined) | 6.33
44 | N#Cc1ccc(CN2CCC(CN3CCOCC3)C2)cc1 (centres undefined) | 106.9
45 | Cn1nnc2cc(C(=O)NS(=O)(=O)c3cccc(C#N)c3)ccc21 | -4.102
46 | CC1=CCN(C(=O)Nc2ccccc2N2CCOC2=O)CC1 | 8.909
47 | CN(C)C(=O)CN1CCC2(CCCN(c3ncc(F)cn3)C2)C1=O (centres undefined) | -17.79
48 | CS(=O)(=O)N1CCCn2nc(CNc3ncccn3)cc2C1 | -7.874
49 | Cc1cc(C2CCCN(C(=O)c3cnn(C)c3)C2)ccn1 (centres undefined) | -11.66
50 | CCOc1ccc2cc(C(=O)N3CCn4c(CC)nnc4C3)[nH]c2c1 | 104.5
51 | COCCCN1C(=O)CC[C@H]2CN(Cc3ccc4nonc4c3)CC[C@H]21 | -13.98
52 | Cc1nc(C)c(CC(=O)NCc2ccccc2F)s1 | 8.727

Row | SMILES | Percent Effect [%]
53 | Cc1cc(=O)c(C(=O)N2CCN(C)c3ccccc3C2)c[nH]1 | 106.1
54 | Cc1cnc(C(=O)N2CCCCC2c2[nH]ncc2S(C)(=O)=O)cn1 (centres undefined) | -8.056
55 | COc1cc2c(cc1CNCc1cccnc1-n1cccn1)OC(C)C2.Cl (centres undefined) | 12.76
56 | CC(=O)c1cnc(NCCc2csc(-c3cnccn3)n2)nc1C | -3.465
57 | Cl.Cl.O=C([C@@H]1CSCN1)N1CC2(CCNCC2)c2cc(Cl)ccc21 | 111
58 | CN1C(=O)CCCC12CCCN(C(=O)c1ccoc1)C2 (centres undefined) | 102.5
59 | NC(=O)c1nnn(-c2ccc(Cl)cc2)n1 | 106
60 | CCCn1nccc1NC(=O)c1ccc(Cl)c(N2CCNC2=O)c1 | -10.44
61 | COCCn1cc(NC(=O)NC(C)c2ccc(Cl)s2)cn1 (centres undefined) | 1.705
62 | O=C(Nc1ccnc2ccnn12)c1ccc(N2CCC(O)CC2)cc1 | 5.741
63 | O=C(CC1CC1)N[C@@H]1CN(Cc2ccc(F)cc2)C[C@@H]2CCCO[C@@H]21.O=C(O)C(F)(F)F | -7.276
64 | CC(Cn1cccn1)NCCS(=O)(=O)c1ccc(Cl)cc1 (centres undefined) | 2.973
65 | Cc1cccc(CNC(=O)CC2CCN(S(C)(=O)=O)CC2)n1 | 82.07
66 | CCc1nc(-c2cncnc2C2CCCNC2)no1.Cl (centres undefined) | 115.3
67 | Fc1cccc(CCN(c2ccc3nnnn3n2)C2CC2)c1 | -14.94
68 | N#Cc1cccc(S(=O)(=O)NC(=O)CCOCC(F)(F)F)c1 | 2.733
69 | Cc1ncc2c(n1)CCN(Cc1nc3ccccc3o1)C2 | 7.952
70 | CNC(=O)[C@@H](c1ccccc1OC)N1CCC[C@H]1C(=O)NCCN(C)C.Cl.Cl | -2.091
71 | O=C(c1ccc[nH]1)N1CCO[C@H]2CC(COCc3ccccn3)C[C@@H]21 (some centres undefined) | 10.05
72 | Cl.Cl.O=C(NCc1cncc2c1CCN(Cc1ccccc1)C2)C1CC1 | 12.37
73 | CCc1nc(-c2cccc(C(=O)O)c2)no1 | 110.9
74 | CN(C)c1nc2c(c(N3CCCC3)n1)CCN(C(=O)c1ccc[nH]1)CC2 | 91.66
75 | Cc1nc(Cn2c3c(ccc2=O)CC(N)CC3)cs1 (centres undefined) | 90.15
76 | COc1ccccc1[C@@H]1CN(Cc2nccn2C)C[C@H]1C(=O)O | -20.61
77 | CCN(Cc1ccc(OC)c(F)c1)C(=O)c1ccc(C)[nH]c1=O | -15.23
78 | O=c1c2sccc2nc2n1CCN(Cc1cccs1)CC2 | 5.975

Row | SMILES | Percent Effect [%]
79 | Cc1cnccc1Cn1ccnc1C1CCOC1 (centres undefined) | -17.66
80 | Cn1nccc1NCc1cc2cc(F)ccc2o1 | 98.61
81 | CS(=O)(=O)N1CCN(C(=O)CCC2CCCO2)CC1 (centres undefined) | 1.133
82 | O=C(NCCCNc1ccc(C(F)(F)F)cn1)c1ccc(F)cc1F | 139.7
83 | CCCc1nc(N2CCN(CC)CC2)c2c(n1)c(C)nn2CC | -11.71
84 | N#Cc1cc(NS(=O)(=O)c2cc(C(=O)O)cc(Cl)c2Cl)ccc1F | 118.7
85 | O=C(C[S+]([O-])Cc1ccccc1F)N1CCc2sccc2C1 (centres undefined) | 15.13
86 | CCCc1nc(CN(CC)C(=O)c2ccc3[nH]cnc3c2)no1 | -17.17
87 | CC(=O)N1CC(c2ncn(C(C)C)n2)c2cc(C(=O)NC3CC3)ccc21 (centres undefined) | -21.86
88 | Cc1cccc(C(=O)NCCS(=O)(=O)Cc2ccccc2)c1 | -4.406
89 | CCc1cc(C(=O)N2CCc3nc4c(C)csc4c(=O)n3CC2)on1 | 101.2
90 | Cc1cccc(C(=O)N2CCCC2)c1NCC(=O)NC1(C#N)CCCC1 | -7.992
91 | COc1ccc(C(=O)NCCNC(=O)c2cncnc2C)cc1 | -1.399
92 | CCc1ncc(C(=O)N2CCN(C(=O)COc3ccccc3)CC2)cn1 | 3.835
93 | COc1ccc(C2CCN(S(=O)(=O)CCCC#N)CC2)cc1 | -10.18
94 | O=C(CCN1CCCC1)N1CC[C@@H](c2ccc3ccccc3c2)[C@H](O)C1 | -4.226
95 | CC(C)c1cc(C(=O)N2CCN(c3cccc(C(=O)O)c3)CC2)n(C)n1 | 1.445
96 | CCC(=O)N1CCc2onc(CNS(C)(=O)=O)c2C1 | 86.89
97 | Cl.Cl.NCC(=O)N1CCCC(c2cncc(Nc3ncccn3)n2)C1 (centres undefined) | -7.502
98 | O=C(O)C(F)(F)F.O=C(c1ccno1)N1CCO[C@@H]2CC(COCc3ccccn3)C[C@H]21 (some centres undefined) | 99.5
99 | O=C(Cn1cnc2cc3c(cc21)OCCCO3)NC1CCCCC1 | 96.56
100 | Cc1c[nH]c(CN(C)c2nc(C3CCCC3)nc3c2cnn3C)n1 | -9.015
101 | O=C(c1ccc(C2CCCN2C(=O)c2ccoc2)s1)N1CCOCC1 (centres undefined) | -19.01
102 | Cc1nn(C)cc1-c1ccnc(N(C)Cc2noc(C(C)C)n2)n1 | 1.029
103 | Cc1noc(C2CCCN(C(=O)c3cc(Cl)ccc3F)C2)n1 (centres undefined) | -1.909
104 | Cc1cnc(NC(=O)N2CCCC2)s1 | 11.08
